Screens deposited in PubChem BioAssay by National Center for Advancing Translational Sciences (NCATS).
Pf growth 48h – inhibits P. falciparum growth in the first generation, 48 h; AID 504832; hit rate 5.9% among 310,000; Potency, µM (top dose mostly 28.7 µM), most hits filed as inhibitors; P. falciparum luciferase growth in erythrocytes, 48 h
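A one-generation exposure of luciferase-tagged malaria parasites in RPMI 1640/Albumax erythrocyte culture, 37 C and 5% CO2. Inhibition is inferred from decreased luminescence after adding detection reagent.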
NS1 function inh – inhibitors of influenza NS1 protein function. hit rate 0.4% among 270,000. AID 2326. Potency, µM (highest dose often 46.1 µM); calls by dose curve; note: actives are rising curves; nearly all actives have a fitted effect of over 50% in size
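Read-out: OD600 growth recovery of NS1-expressing budding yeast. Cells grown overnight at 30C in -URA glucose medium, washed, resuspended and diluted 1:100 in 2% galactose assay medium, pH 6.0. Same strain lacking NS1 served as positive control.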
Pf growth 96h – P. falciparum growth inhibition at 96 hour, primary screen for plastid delayed-death inhibitors; Potency, µM (titrated, usually from 28.7 µM), actives largely listed as inhibitors; P. falciparum luciferase reporter growth, 96 h; hit rate 6.9% among 320,000
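P. falciparum expressing integrated firefly luciferase, in erythrocytes at 2% hematocrit, 0.05% parasitemia, incubated with compounds 96 h at 37 C, 5% CO2. Growth inhibition read as loss of luminescence; two-generation exposure targets delayed-death apicoplast inhibitors.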
CHX counter – counter-screen for Shiga toxin inhibitors: cycloheximide protein synthesis inhibition. cell reporter, cycloheximide protein synthesis inhibition counterscreen. max response, %. hit rate 12% among 300,000; in the data active = max response mostly above about 13%, no sharp cut-off; inactive = mostly below about 14%; note: read at 38.3 µM for the half of the compounds with a filed dose
Shiga toxin inh – Shiga toxin inhibition; AID 2315; inhibition, % at 38.7 µM; Vero cells, Shiga toxin protein synthesis inhibition reporter; hit rate 9.2% among 290,000; in the data active = inhibition mostly above about 28%, no sharp cut-off; inactive = mostly below about 43%
Each line names hits and unclear results; the compound was inactive in the other large screens; ! = not active in a repeat. Sampled rows, rich in hits. Any-hit rate of the full collection: about 21%. Unless noted, calls come from the whole dose curve; as a rule, active = well fitted inhibition curve with a large enough effect; inconclusive = small, poorly fitted or top-dose-only effect, or another doubt; inactive = no such curve, though single readings can be large or run the other way.

Cc1cc(C)c(NC(=O)C2CC(=O)N(c3ccc4c(c3)OCCO4)C2)c(C)c1 (stereo unspecified)	CHX counter 26 (no result: Pf growth 48h)
CSc1cc(-c2ccc(Cl)cc2)c(C(=O)N2CCCC2)s1	none
Cc1cccc(C2c3[nH]c4ccccc4c3CCN2C(=O)c2cc(CC(C)C)nc(C)n2)n1 (stereo unspecified)	Pf growth 48h 12µM, Pf growth 96h inconclusive
COc1ccc(/C=N\NC(=O)c2cc(O)c(O)c(O)c2)cc1COc1ccc(C(=O)OCC(C)C)cc1	Pf growth 48h 2.9µM, Pf growth 96h inconclusive
Cc1ccc(Nc2nc(C(=O)N3CCC(C(=O)N4CCN(C)CC4)CC3)cs2)cc1	CHX counter 19 (no result: Pf growth 96h)
COc1cc2ncnc(NCc3ccco3)c2cc1OC	Pf growth 48h inconclusive, Pf growth 96h inconclusive
Cc1[nH]n(-c2ccccc2)c(=O)c1C(=O)Nc1ccccc1	CHX counter 16
COc1ccc(/C=C/C(=O)c2ccc(OC)cc2OC)c(OC)c1	Pf growth 48h inconclusive, Pf growth 96h 3.7µM
Cc1cccc(NC(=O)CSc2cccc3cccnc23)c1	Pf growth 96h inconclusive, CHX counter 14
COc1ccc(OCCSc2nc3ccccc3n2CC(=O)O)cc1	NS1 function inh inconclusive (no result: Pf growth 96h)
O=C(NCC1CCCO1)c1cc(-c2ccccc2F)no1 (stereo unspecified)	CHX counter 29.1, Shiga toxin inh 91.0
O=C(NCc1c(F)cccc1F)c1cc(COc2c(F)cccc2F)on1	Pf growth 96h inconclusive, CHX counter 26, Shiga toxin inh 97
C/C(=N\NC(=O)c1ccc2c(c1)OCO2)c1ccc(NC(=O)CCCC(=O)O)cc1	CHX counter 34, Shiga toxin inh 57
Cc1ccc(NC(=O)COC(=O)C2=NN(c3ccccc3)C(=O)CC2)c(Br)c1	none (no result: NS1 function inh, CHX counter, Shiga toxin inh)
COc1ccc(/C=N/NC(=O)c2cc(C(C)(C)C)[nH]n2)cc1COc1ccc(F)cc1F	Pf growth 48h inconclusive, Pf growth 96h 13µM (no result: NS1 function inh)
CC1CCCN(C(=S)Nc2ccc3nc4n(c(=O)c3c2)CCCCC4)C1 (stereo unspecified)	none
CC(C)C(=O)Nc1ncc(Cc2ccc(Cl)cc2)s1	none
CC1(OC(=O)CCc2ccccc2)C(=O)C=C2C=C(c3ccsc3)OC=C2C1=O (stereo unspecified)	NS1 function inh 1.3µM
C/C(CC(=O)Nc1ccc2ccccc2c1)=N\NC(=O)c1cnccn1	Pf growth 48h inconclusive, CHX counter 29, Shiga toxin inh 52
Cc1nc2cc(-c3ccccc3)ccc2o1	CHX counter 32, Shiga toxin inh 86 (no result: Pf growth 48h)
CCC1CCCCN1C(=O)CSc1nc2c([nH]c3ccccc32)c(=O)n1C (stereo unspecified)	Pf growth 48h 9.28µM
c1ccc2c(c1)oc1c(Nc3ccc4c(c3)OCCO4)ncnc12	CHX counter 54, Shiga toxin inh 69
COc1cc(C(CCN2CCOCC2)c2c(OC)cc(OC)c3c(C)cc(=O)oc23)cc(OC)c1OC (stereo unspecified)	Pf growth 48h 13µM, Pf growth 96h inconclusive
COC(=O)c1cc(Cl)c(NC(=O)Cc2ccccc2)cc1OC	none
Cc1ccc(S(=O)c2snnc2C)cc1 (stereo unspecified)	none (no result: Pf growth 48h)
Cc1cc(C)nc(SCc2nc(N)nc(-c3ccccc3O)n2)n1	Pf growth 48h inconclusive
O=c1c([N+](=O)[O-])cccn1Cc1cccc(Br)c1	none
Cc1ccccc1Nc1nc(CSc2nnc(-c3ccoc3C)n2C)cs1	CHX counter 20.6
COc1ccc(NC(=O)c2ccco2)c(OC)c1	Pf growth 96h inconclusive, CHX counter 41.8, Shiga toxin inh 74.2
CC(Oc1ccc(Cl)cc1)c1ccnn1S(=O)(=O)c1ccc(Cl)cc1 (stereo unspecified)	Pf growth 48h inconclusive
COC(=O)c1cc(OC)c(OC)cc1NC(=O)c1ccoc1C	none (no result: Pf growth 96h)
O=C(c1cc(-c2cccc(O)c2)on1)N1CCCCCC1	CHX counter 37, Shiga toxin inh 112
c1cnc(SCCOc2ccc3c(c2)CCC3)nc1	CHX counter 36, Shiga toxin inh 75 (no result: Pf growth 48h)
C#CCOCCOCCOCCNc1nc(N2CCN(C(=O)C([C@@H](C)CC)n3cc(C(N)Cc4ccc(O)cc4)nn3)CC2)nc(N2CCN(C(=O)[C@H](CCC(=O)O)n3cc(C(N)[C@H](C)CC)nn3)CC2)n1 (stereo partly specified)	Pf growth 96h inconclusive
CN(C(=O)c1cc2c(s1)-c1ccccc1S(=O)(=O)C2)c1ccccc1F	Pf growth 48h inconclusive, Pf growth 96h inconclusive
COc1nc(-c2ccccc2)nc(C)c1CC(=O)O	none
O=C(NCCN1CCCC1)c1ccc2c(c1)N(Cc1ccc(F)cc1)C(=O)c1ccccc1S2=O (stereo unspecified)	Pf growth 48h 12µM, Pf growth 96h inconclusive
COc1ccc(C(=O)N/N=C(\C)CC(=O)Nc2ccccn2)cc1OC	none
Cc1cccc(COCC(Cc2ccccc2)N2CCN(C(=O)c3ccc(C(F)(F)F)cc3)CCC2=O)c1 (stereo unspecified)	Pf growth 48h inconclusive, Pf growth 96h inconclusive
O=C(CN(c1ccccc1)S(=O)(=O)c1ccccc1[N+](=O)[O-])N1CCCC1	Pf growth 48h inconclusive
Cc1cc(C)c(C#N)c(SCC(=O)c2cccs2)n1	CHX counter 19.4, Shiga toxin inh 61.3 (no result: Pf growth 96h)
COc1cccc(OC)c1C1=Nn2c(nnc2-c2ccccc2O)SC1	none (no result: Pf growth 48h, NS1 function inh, Pf growth 96h)
Cc1ccc(N2C(=O)c3ccccc3C2Nc2cccnc2)nc1 (stereo unspecified)	CHX counter 35.9
COc1cc(C(=O)Nc2ccc3c(c2)C(=O)N(CCC(=O)O)C3=O)cc(OC)c1OC	none (no result: Pf growth 96h)
COc1cccc(C(=O)Nc2cccc(OCC(=O)O)c2)c1	none (no result: Pf growth 48h)
O=C(NCC1COc2ccccc2O1)c1ccc(Br)s1 (stereo unspecified)	CHX counter 23, Shiga toxin inh 108
Cc1cc(C)c(-n2nnnc2SCC(=O)c2cccs2)c(C)c1	CHX counter 23.9, Shiga toxin inh 39.3
COc1ccc(Cn2nnnc2C(C(C)C)N2CCN(c3ccccc3OC)CC2)cc1 (stereo unspecified)	Pf growth 48h 4.7µM
CC(C)CNC(=S)N(CCCN(C)C)Cc1cc2cc3c(cc2[nH]c1=O)OCCO3	Pf growth 48h inconclusive (no result: Shiga toxin inh)
C[C@@]12C=CC(=O)C=C1CCC1C3CC(O)[C@@](O)(C(=O)CO)[C@]3(C)CC(O)[C@]12F (stereo partly specified)	none (no result: NS1 function inh, CHX counter, Shiga toxin inh)
CN(C)c1ccc(NC(=O)CSc2nc3ccccc3c(=O)n2CC2CCCO2)cc1 (stereo unspecified)	Pf growth 96h 4.1µM
CC(C)Cn1c(CCNC(=O)c2ccco2)nc2ccccc21	Pf growth 96h inconclusive, CHX counter 31.4
CCn1c(O)c(/C(C)=N/N2CCCCC2c2cccnc2)c(=O)[nH]c1=S (stereo unspecified)	Pf growth 48h inconclusive, Pf growth 96h 13µM
Cc1ccc(SCC(=O)Nc2cccc(C)c2)cc1	Pf growth 96h inconclusive, CHX counter 19
O=C(Nc1ccc(N2CCOCC2)cc1)c1cc2ccccc2o1	CHX counter 54, Shiga toxin inh 76 (no result: Pf growth 96h)
